# Test results from article PMC4336329 (PLoS ONE, 2015).
# Screen size: about 310,000 compounds; about 14,000 (4.5%) showed an effect of 50% or more. Effects have a minus sign here. The full list was thinned out, with strong results kept by preference.
# Molecular target: human ether-à-go-go-related gene (hERG) potassium channel (human, UniProt Q12809)
# Experiment: primary screen, population patch clamp on CHO cells stably expressing hERG; higher = less effect of the substance
# 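Further: peak tail current of the secondary pulse compared with the same well before compound.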
# Sequence of human ether-à-go-go-related gene (hERG) potassium channel (Q12809 whole entry, looked up): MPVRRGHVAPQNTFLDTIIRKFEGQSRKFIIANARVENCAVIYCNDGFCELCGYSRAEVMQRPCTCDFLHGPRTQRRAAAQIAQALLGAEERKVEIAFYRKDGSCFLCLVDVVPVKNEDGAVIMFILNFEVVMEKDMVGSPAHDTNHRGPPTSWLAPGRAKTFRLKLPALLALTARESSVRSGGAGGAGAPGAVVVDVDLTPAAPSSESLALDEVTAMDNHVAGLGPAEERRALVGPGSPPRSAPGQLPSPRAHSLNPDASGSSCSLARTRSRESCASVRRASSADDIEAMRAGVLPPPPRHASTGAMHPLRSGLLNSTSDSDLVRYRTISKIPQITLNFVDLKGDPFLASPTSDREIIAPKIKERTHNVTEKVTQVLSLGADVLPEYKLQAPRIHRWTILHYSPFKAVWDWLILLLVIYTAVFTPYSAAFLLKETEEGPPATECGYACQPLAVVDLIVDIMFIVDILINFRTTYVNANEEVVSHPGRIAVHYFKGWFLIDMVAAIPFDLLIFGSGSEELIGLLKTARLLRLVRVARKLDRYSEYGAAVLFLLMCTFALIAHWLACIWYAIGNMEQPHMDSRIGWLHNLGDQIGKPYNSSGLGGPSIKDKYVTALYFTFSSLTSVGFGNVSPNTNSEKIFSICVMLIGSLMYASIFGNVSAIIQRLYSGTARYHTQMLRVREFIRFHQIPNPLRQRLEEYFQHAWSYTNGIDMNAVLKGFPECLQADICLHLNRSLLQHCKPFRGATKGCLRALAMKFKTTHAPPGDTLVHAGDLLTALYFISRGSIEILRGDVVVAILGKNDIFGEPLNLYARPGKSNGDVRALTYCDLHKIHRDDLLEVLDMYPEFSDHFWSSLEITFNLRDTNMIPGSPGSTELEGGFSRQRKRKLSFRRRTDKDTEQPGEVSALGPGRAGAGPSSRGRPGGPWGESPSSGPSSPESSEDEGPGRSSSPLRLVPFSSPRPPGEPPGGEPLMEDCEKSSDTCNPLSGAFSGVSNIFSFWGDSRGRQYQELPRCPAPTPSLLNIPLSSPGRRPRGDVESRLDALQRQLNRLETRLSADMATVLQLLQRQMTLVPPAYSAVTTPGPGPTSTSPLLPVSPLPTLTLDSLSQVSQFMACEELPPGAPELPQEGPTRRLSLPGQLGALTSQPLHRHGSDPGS
row,Compound,"hERG current change (%, negative = inhibition) at 10uM [%]"
1,COc1ccc(Cl)cc1NS(=O)(=O)c1cccc(C(=O)NCC(C)(C)N2CCOCC2)c1,-12.6
2,CC1(C)CC(O)CC(C)(C)N1CC(O)COCc1ccccc1 (stereo not drawn),11.7
3,COc1cccc(NC(=S)C(C#N)=C2N(C)c3ccccc3N2C)c1,4.88
4,CCCOC(=O)c1ccc(Oc2c(-c3ccc(O)cc3O)n[nH]c2C)cc1,-2.68
5,COc1ccccc1/C=N\Nc1ccccc1[N+](=O)[O-],21.7
6,Cn1c(=O)oc2cc(S(=O)(=O)N3CCC(C(=O)NCc4ccc(F)cc4)CC3)ccc21,-8.93
7,Cc1cccc(NC(=O)CN2CCN(C(=O)C3CCN(C(=O)/C=C/c4ccccc4)CC3)CC2)c1C,-73.9
8,O=C(Nc1ccnn1C1CCN(Cc2ccc(CO)o2)CC1)c1ccccc1,1.16
9,COC(=O)CN1C(=O)Nc2ccc(Br)cc2C1c1ccccc1 (stereo not drawn),-14.6
10,Cc1c(C(=O)N2CCN(c3ccccn3)CC2)sc2ncnc(N3CCOCC3)c12,-59
11,CNC(=O)c1ccsc1NC(=O)CS(=O)(=O)c1ccc(Cl)cc1,-38.6
12,COc1ccc(CCN(Cc2cc3ccc(C)cc3n3nnnc23)C(C)=O)cc1OC,-32.7
13,NC(=O)C1CCN(C(=O)CN(c2ccc3c(c2)OCCO3)S(=O)(=O)c2ccccc2)CC1,-18
14,CS(=O)(=O)n1nc(-c2cccnc2)nc1NCc1ccccc1,43.9
15,CN(C)c1ccc(-c2nnc(SCC3CCCO3)n2C)cc1 (stereo not drawn),5.24
16,COc1ccc(Cn2c(CCC(=O)Nc3ccccc3OC)nc3cccnc32)cc1,-3.79
17,Cc1cccc(-c2cc3nc4c(c(N5CCC6(CC5)OCCO6)n3n2)CCCC4)c1,10.2
18,Cn1c(CC(=O)Nc2ccccc2Cl)nnc1SCC(=O)NC1=NCCS1,14.7
19,C/C(Cl)=C/Cn1c(NCCN(C)C)nc2c1c(=O)n(C)c(=O)n2C,-26.9
20,Cc1ccccc1CN1C(=O)[C@@H]2Cc3c([nH]c4ccccc34)C(C)(C)N2C1=O,19

row,Compound,"hERG current change (%, negative = inhibition) at 10uM [%]"
1,C=CCn1c(SCc2ccc3nonc3c2)nnc1-c1cccs1,-68.7
2,COc1cc(CNC2CCCC2)cc(Br)c1OCC(=O)Nc1ccccc1C,-1.01
3,Nn1c(SCC(=O)Nc2ccccc2F)nnc1-c1cccs1,-65.7
4,CCn1c(SCC(=O)N2CCN(c3ccccc3)CC2)nnc1-c1c[nH]c2ccccc12,-53.6
5,COc1ccc(C(CNC(=O)c2cc3c(s2)CCCC3)N2CCOCC2)cc1 (stereo not drawn),-23.5
6,CCn1c(N2CCN(C(=S)Nc3ccc(OC)cc3)CC2)nc2ccccc21,-68.3
7,CC1CCCN(C(=O)CSc2nnc(-c3cccnc3)n2C2CCCCC2)C1 (stereo not drawn),-13.4
8,C/C(=N\NC(=O)c1ccc(F)cc1)c1ccc(N2CCOCC2)cc1,-16.7
9,O=C(Cn1nc(CNc2ccc(Cl)cc2)[n+]2c1CCCCC2)c1ccc(Br)cc1.[Br-],-61.6
10,COc1ccc(/C=N/NC(=O)c2ccoc2C)cc1O,-4.47
11,C/C(CC(=O)Nc1ccc2c(c1)OCO2)=N\NC(=O)OC(C)(C)C,-5.1
12,O=C(CCCc1ccccc1)Nc1ccnn1C1CCN(Cc2ccccn2)CC1,-15.2
13,O=C(NC(CC(=O)N1CCN(c2ccccc2O)CC1)c1ccccc1)c1ccccc1Cl (stereo not drawn),-70.6
14,COc1ccc2c(c1OC)C(=O)OC2C1c2c(cc3c(c2OC)OCO3)CCN1C (stereo not drawn),-1.42
15,O=C(O)C1Cn2c(nc3c(c2=O)C2(CCCC2)Cc2ccccc2-3)S1 (stereo not drawn),17.3
16,COc1ccc(CNC(=O)c2noc(C(C)C)c2[N+](=O)[O-])cc1,3.4
17,O=C(NC(=S)Nc1ccc(N2CCOCC2)cc1)c1cncc(Br)c1,19.5
18,O=C(NCc1cccnc1)c1ccc(COc2ccccc2Cl)cc1,4.47
19,CN(C(=O)COC(=O)c1nc(Cl)ccc1Cl)c1ccccc1,17.6
20,O=C(O)C(=O)O.O=[N+]([O-])c1cc2c(cc1CNCCc1ccc3c(c1)OCO3)OCO2,-61.5

row,Compound,"hERG current change (%, negative = inhibition) at 10uM [%]"
1,Cc1ccc(C(O)(CNCc2ccccc2)c2ccccc2)cc1 (stereo not drawn),-33.9
2,COCCNC(=O)C(c1ccc(O)cc1)N(Cc1ccco1)C(=O)CCC(=O)Nc1ccccn1 (stereo not drawn),23.8
3,CCOC(=O)c1cccc(-[n+]2c(-c3ccccc3)cc(-c3ccccc3)cc2-c2ccccc2)c1.[O-][Cl+3]([O-])([O-])[O-],-73.5
4,OCC[C@H]1C[C@@H](O)[C@H](O)[C@]2(OCc3ccccc32)O1,-0.346
5,CC(OC(=O)c1cc(S(=O)(=O)N2CCOCC2)ccc1Br)C(=O)N1CCOCC1 (stereo not drawn),-12
6,CC(NC(=O)c1cc2cc(Cl)ccc2oc1=N)c1ccccc1 (stereo not drawn),7.55
7,O=c1cc(CSc2ccccc2)nc(-c2ccccc2)[nH]1,6.19
8,CCN(CC)CCn1c2c(c(SCC(=O)Nc3ccc(F)c(F)c3)nc1=O)CCC2,-70.5
9,CCCCc1oc2c(c(=O)c1C)C(=O)CC(c1ccccc1)C2 (stereo not drawn),-59.8
10,COc1ccc(C(=O)N2CCN(C(=O)Cc3ccccc3)CC2)cc1OC,5.3
11,O=C(OCn1nnc2ccccc2c1=O)C1CCCCC1,5.57
12,COc1ccccc1CN(CC(=O)NCc1ccc(F)cc1)C(=O)c1csnn1,-35.3
13,CN1CCN(CC(O)COc2ccc(Cl)cc2)CC1.Cl (stereo not drawn),-12.5
14,COc1ccc2c(c1)CCCN2S(=O)(=O)c1ccc(Cl)cc1,9.65
15,O=C(NCc1ccncc1)c1ccc(NS(=O)(=O)c2cccc([N+](=O)[O-])c2)cc1,19.2
16,Fc1ccc(-c2cc(C(F)(F)F)n3ncnc3n2)cc1,26.8
17,O=C(Nc1ccccc1C(=O)NCCCN1CCOCC1)c1ccc(Cl)cc1,-15.5
18,Cc1ccc(S(=O)(=O)N2CCN(C(=O)n3ccnc3)CC2)cc1,-5.76
19,C=CCNC(=O)c1oc2ccc(S(=O)(=O)N3CCC4(CC3)OCCO4)cc2c1C,0.761
20,CN1CCN(C(=O)CC2(CC(=O)O)CCCC2)CC1.Cl,-1.66
